Measured values taken from PubChem BioAssay.
Activity calls are given as the source filed them.

Columns and labels:
Albumin (Bos taurus) = Albumin (Bos taurus) (UniProt P02769); test: compounds binding labelled BSA control protein – biochemical, small-molecule microarray, Alexa647 label, 635/667 nm fluorescence, artefact control for SMM control protein annotation, profiling panel (AID 1118); settings: BSA-A647 binding, fluorescence 635 nm, higher = more signal;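 further: score merges 667 nm emission intensity and signal-to-noise per printed compound spot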
Chain of Albumin (Bos taurus) (P02769 whole entry, looked up): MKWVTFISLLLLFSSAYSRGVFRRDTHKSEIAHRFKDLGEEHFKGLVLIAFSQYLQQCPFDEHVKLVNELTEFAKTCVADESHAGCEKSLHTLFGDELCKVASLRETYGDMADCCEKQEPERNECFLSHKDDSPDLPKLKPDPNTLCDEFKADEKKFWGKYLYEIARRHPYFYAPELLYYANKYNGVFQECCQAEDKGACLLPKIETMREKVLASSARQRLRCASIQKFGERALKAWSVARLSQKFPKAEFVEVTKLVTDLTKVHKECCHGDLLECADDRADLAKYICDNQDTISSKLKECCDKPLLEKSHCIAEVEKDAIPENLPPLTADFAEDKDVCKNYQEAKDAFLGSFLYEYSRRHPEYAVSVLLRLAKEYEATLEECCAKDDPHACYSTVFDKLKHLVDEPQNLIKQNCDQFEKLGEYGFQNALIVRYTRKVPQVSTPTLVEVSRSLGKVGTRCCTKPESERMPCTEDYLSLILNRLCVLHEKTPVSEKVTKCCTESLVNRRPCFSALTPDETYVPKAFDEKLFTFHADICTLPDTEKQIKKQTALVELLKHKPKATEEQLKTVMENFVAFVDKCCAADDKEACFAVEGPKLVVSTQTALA

[1] = probe aXIP binding to arrayed compounds – biochemical, NeuroSMM set, 635/667 nm fluorescence, primary screen (AID 1119); settings: small-molecule microarray, higher = more signal, called active from +8 up or from −8 down;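 further: probe is the protein aXip251-270 applied at 1 µg/mL to compound-printed slides; binding of probe to printed compounds measured as 667 nm fluorescence plus signal to noise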
[2] = probe aNOTCH3 binding on compound microarray – biochemical, small-molecule microarray, 635/667 nm fluorescence, primary screen (AID 1120); settings: higher = more signal;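 further: probe is a biotin-tagged antibody raised against NOTCH3 rather than NOTCH3 protein; score merges spot fluorescence near 667 nm with spot signal to noise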
[3] = probe aNOTCH2 binding on compound microarray – biochemical, small-molecule microarray, 635/667 nm fluorescence, primary screen (AID 1121); settings: higher = more signal;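 further: score merges feature fluorescence read at 667 nm with its signal to noise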
[4] = biological target: Carbonic anhydrase 2 (Homo sapiens) (UniProt P00918); test: compounds binding carbonic anhydrase 2 – biochemical, small-molecule microarray, Alexa647-labelled CAII, profiling panel (AID 1122); settings: CAII-A647 binding fluorescence, higher = more signal
[5] = COS7 lysate on small-molecule microarray, probe aHis, 635 nm (AID 1123); settings: COS7 cell lysate, fluorescence, higher = more signal;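 further: z-score combines 667nm fluorescence intensity with signal-to-noise per printed compound spot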
[6] = probe aLAP1 signal on lysate-treated microarray – cell lysate, small-molecule microarray, COS7 lysate, primary screen (AID 1124); settings: probe aLAP1, fluorescence, higher = more signal;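 further: lysate comes from COS7 cells expressing LAP1 and is applied at 0.3 µg/mL; score merges spot fluorescence near 667 nm with signal-to-noise over triplicate slides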
Sam68 (KHDRBS1) = test: compounds binding KHDRBS1 protein – biochemical, small-molecule microarray, 635 nm fluorescence, primary screen (AID 1125); settings: higher = more signal;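 further: score merges 667 nm channel intensity with signal to noise over triplicate slides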
[7] = test system: Chordin-like protein 2 (CHRDL2); test: compounds binding chordin-like 2 – biochemical, small-molecule microarray, 635 nm fluorescence, primary screen (AID 1126); settings: fluorescence 635 nm, higher = more signal;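 further: printed compound slides probed with Chrdl2 protein at 4 µg/mL for 1 h at 4 C; score merges 667 nm emission intensity with signal to noise over three replicate slides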
[8] = biological target: Concanavalin-A (Canavalia ensiformis) (UniProt P02866); test: compounds binding concanavalin A lectin – biochemical, small-molecule microarray, Alexa647 label, 635 nm, artefact control for SMM control protein annotation, primary screen (AID 1127); settings: ConA-A647 binding fluorescence, higher = more signal;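 further: z combines 667 nm emission intensity with signal-to-noise across three replicate slides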
Chain of Concanavalin-A (Canavalia ensiformis) (P02866 whole entry, looked up): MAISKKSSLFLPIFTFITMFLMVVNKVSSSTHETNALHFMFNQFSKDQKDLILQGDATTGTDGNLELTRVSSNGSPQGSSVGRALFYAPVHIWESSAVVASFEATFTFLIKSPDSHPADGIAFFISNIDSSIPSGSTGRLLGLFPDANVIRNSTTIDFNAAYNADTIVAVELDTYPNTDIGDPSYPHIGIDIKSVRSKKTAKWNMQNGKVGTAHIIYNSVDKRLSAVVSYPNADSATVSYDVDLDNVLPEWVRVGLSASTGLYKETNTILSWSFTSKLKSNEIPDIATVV

[9] = compounds binding Alexa647 anti-His antibody – biochemical, small-molecule microarray, 635 nm fluorescence, artefact control for SMM control protein annotation, primary screen (AID 1128); settings: higher = more signal;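 further: score merges feature fluorescence with signal-to-noise for each printed compound spot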
[10] = test system: Human papillomavirus type 1a E7 protein (residues 1-88); test: HPV1a E7 small-molecule binders, primary screen, biochemical, small-molecule microarray, residues 1-88, 635 nm (AID 1129); settings: small-molecule microarray binding, fluorescence 635 nm; higher = more signal
[11] = biological target: Focal adhesion kinase 1 (Homo sapiens) (UniProt Q05397); test: PTK2 protein binding on printed compound slides – biochemical, small-molecule microarray, 635/667 nm fluorescence, BSA, DTT, primary screen (AID 1130); settings: 635 nm fluorescence, higher = more signal;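 further: composite of spot emission at 667 nm and signal to noise over triplicate slides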
Chain of Focal adhesion kinase 1 (Homo sapiens) (Q05397 whole entry, looked up): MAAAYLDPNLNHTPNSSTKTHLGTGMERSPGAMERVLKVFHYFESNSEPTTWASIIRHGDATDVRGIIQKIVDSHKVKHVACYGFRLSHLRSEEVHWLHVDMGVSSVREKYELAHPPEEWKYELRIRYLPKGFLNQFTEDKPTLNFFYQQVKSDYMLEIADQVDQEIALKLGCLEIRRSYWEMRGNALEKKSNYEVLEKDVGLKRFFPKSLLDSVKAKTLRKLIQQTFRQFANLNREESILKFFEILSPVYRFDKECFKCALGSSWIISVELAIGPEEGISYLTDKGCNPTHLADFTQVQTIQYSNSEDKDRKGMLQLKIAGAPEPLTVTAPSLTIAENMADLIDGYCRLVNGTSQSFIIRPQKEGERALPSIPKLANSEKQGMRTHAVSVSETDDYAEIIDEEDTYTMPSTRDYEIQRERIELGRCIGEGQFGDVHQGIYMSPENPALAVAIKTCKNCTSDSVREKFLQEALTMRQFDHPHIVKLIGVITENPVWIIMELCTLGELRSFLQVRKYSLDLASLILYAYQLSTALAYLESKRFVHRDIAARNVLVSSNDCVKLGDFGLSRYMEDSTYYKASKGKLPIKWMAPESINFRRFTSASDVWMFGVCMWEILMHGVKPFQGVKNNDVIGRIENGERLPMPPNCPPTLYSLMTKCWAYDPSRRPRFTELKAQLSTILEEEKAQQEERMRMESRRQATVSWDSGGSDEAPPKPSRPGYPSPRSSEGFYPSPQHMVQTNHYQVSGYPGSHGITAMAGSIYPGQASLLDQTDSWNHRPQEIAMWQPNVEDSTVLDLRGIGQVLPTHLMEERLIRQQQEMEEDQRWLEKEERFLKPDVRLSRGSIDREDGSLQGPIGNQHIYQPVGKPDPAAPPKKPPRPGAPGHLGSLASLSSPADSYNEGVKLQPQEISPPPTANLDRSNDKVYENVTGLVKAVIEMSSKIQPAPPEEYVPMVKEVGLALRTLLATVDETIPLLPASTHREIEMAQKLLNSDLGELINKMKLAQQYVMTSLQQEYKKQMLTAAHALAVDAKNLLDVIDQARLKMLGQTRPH

[12] = test system: Fibrinogen (Alexa647-labelled); test: Alexa647-fibrinogen binding to printed small molecules – biochemical, small-molecule microarray, 635/667 nm fluorescence, artefact control for SMM control-protein annotation, profiling panel (AID 1131); settings: fibrinogen-A647 binding fluorescence, higher = more signal;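 further: z-score merges 667 nm fluorescence with per-spot signal-to-noise over triplicate slides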
[13] = biological target: Follistatin (Homo sapiens) (UniProt P19883); test: FST protein binding to printed compounds – biochemical, small-molecule microarray, 635/667 nm fluorescence, primary screen (AID 1132); settings: 635 nm fluorescence, higher = more signal
Chain of Follistatin (Homo sapiens) (P19883 whole entry, looked up): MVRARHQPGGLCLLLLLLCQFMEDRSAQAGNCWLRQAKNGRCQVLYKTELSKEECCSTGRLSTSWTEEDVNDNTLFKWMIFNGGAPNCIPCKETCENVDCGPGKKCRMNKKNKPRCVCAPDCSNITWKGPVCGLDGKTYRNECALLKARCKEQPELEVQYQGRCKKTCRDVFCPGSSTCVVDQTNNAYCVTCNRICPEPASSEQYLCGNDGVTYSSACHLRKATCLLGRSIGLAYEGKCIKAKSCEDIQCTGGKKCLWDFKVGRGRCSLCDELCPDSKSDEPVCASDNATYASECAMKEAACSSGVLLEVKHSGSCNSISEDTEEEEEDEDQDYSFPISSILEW

[14] = biological target: Fibroblast growth factor 2 (Homo sapiens) (UniProt P09038); test: basic fibroblast growth factor binding to printed compounds – biochemical, small-molecule microarray, 635/667 nm fluorescence, primary screen (AID 1133); settings: FGF2, fluorescence 635/667, higher = more signal
Chain of Fibroblast growth factor 2 (Homo sapiens) (P09038 whole entry, looked up): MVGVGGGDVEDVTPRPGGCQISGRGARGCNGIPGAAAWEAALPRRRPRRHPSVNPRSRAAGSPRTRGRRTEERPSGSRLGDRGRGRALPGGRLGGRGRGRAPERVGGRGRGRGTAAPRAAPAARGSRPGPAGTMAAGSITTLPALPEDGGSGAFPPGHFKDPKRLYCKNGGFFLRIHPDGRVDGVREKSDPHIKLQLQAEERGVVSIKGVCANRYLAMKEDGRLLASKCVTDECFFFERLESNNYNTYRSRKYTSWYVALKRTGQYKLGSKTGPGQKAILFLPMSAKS

[15] = JC-1 mitochondrial potential readout, lung cancer cells – cell-based, A549, JC-1 fluorescence, basal, 24 h, 100 nL, profiling panel (AID 1138); settings: higher = more signal;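 further: A549 lung adenocarcinoma cells under basal conditions with no added stimulus; test concentration not given here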
Lefty1 = Lefty1 protein binding to printed compounds – biochemical, small-molecule microarray, 635/667 nm fluorescence, primary screen (AID 1139); settings: fluorescence 635/667, higher = more signal
[16] = test system: wheat germ agglutinin (Triticum aestivum), Alexa647-labelled; test: Alexa647-WGA lectin binding to printed small molecules – biochemical, small-molecule microarray, 635/667 nm fluorescence, artefact control for SMM control-protein annotation, profiling panel (AID 1140); settings: WGA-A647 binding, 635 nm fluorescence, higher = more signal;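 further: score merges 667 nm feature emission with signal to noise over triplicate slides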
[17] = biological target: Luciferin 4-monooxygenase (Photinus pyralis) (UniProt P08659); test: inhibition of purified Photinus pyralis luciferase – biochemical, luminescence, purified enzyme, 2006 set, primary screen (AID 1141); settings: purified firefly luciferase, SteadyGlo luminescence, 30 min; higher = more signal, called active from +8 up or from −8 down;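 further: cell-free assay with purified firefly luciferase at 100 ng per well in PBS; test concentration not given here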
Chain of Luciferin 4-monooxygenase (Photinus pyralis) (P08659 whole entry, looked up): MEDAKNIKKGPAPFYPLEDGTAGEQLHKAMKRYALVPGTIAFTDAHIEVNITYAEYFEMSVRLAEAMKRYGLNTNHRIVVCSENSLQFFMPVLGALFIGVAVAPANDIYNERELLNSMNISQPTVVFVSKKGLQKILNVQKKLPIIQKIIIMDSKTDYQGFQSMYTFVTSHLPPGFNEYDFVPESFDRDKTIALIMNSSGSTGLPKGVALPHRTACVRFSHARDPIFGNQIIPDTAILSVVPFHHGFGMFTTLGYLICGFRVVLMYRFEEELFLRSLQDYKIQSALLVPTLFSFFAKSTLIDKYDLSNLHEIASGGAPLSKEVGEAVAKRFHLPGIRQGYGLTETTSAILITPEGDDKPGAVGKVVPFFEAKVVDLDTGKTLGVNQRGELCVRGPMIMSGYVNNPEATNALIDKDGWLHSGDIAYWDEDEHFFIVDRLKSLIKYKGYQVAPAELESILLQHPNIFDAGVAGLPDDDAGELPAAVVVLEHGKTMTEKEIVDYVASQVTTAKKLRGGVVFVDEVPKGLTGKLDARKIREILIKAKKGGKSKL

SMILES	composite z-score (Albumin (Bos taurus))	composite Z-score [1]	composite z-score [2]	composite z-score [3]	composite z-score [4]	composite z-score [5]	composite z-score [6]	composite z-score (Sam68 (KHDRBS1))	composite z-score [7]	composite z-score [8]	composite z-score [9]	composite z-score [10]	composite z-score [11]	composite z-score [12]	composite z-score [13]	composite z-score [14]	z-score [15]	composite z-score (Lefty1)	composite z-score [16]	z-score [17]
CCCc1cc2c(n1CCc1ccc(Cl)cc1)C(C)C1CN(C(=O)c3ccccc3)C(C)(C(=O)OC)C21 (stereo not given)	1.03	0.313 (inactive)	0.201	0.203	0.862	2.94	1.07	1.03	-1.75	1.16	1.6	1.22	1.96	1.02	0.114	-1.41	1.25	-0.766	1.34	-0.548 (inactive)
CN(C)CCCC[C@@H]1NC(=O)[C@@H]2C[C@H](C(=O)NCCCCCN)[C@H](c3cccc(OCCO)c3)N2C1=O	0.49	0.932 (inactive)	0.423	-0.14	0.727	0.482	1.27	1.33	0.495	1.21	2.76	1.05	-0.155	0.851	1.08	1.25	2.13	0.908	0.632	-1.6 (inactive)
COCCOC(=O)N1C(=O)[C@@]2(c3cc(C#CC4(O)CCCCCC4)ccc31)[C@H](c1ccc(O)cc1)N1[C@H](c3ccccc3)[C@H](c3ccccc3)OC(=O)[C@H]1[C@@H]2C(=O)N1CCCCCCC1	0.304	-0.0498 (inactive)	0.295	-0.123	0.267	1.33	0.855	1.24	0.33	0.423	1.01	1.19	0.817	0.605	1.39	0.608	0.7	0.851	0.907	-0.552 (inactive)
COc1ccc([Si](C)(C)[C@H]2[C@H](CC(=O)N3Cc4ccccc4C[C@H]3CO)O[C@@]3(C(=O)N(C)c4ccccc43)[C@@H]2C)cc1	0.656	0.673 (inactive)	0.163	-0.11	0.686	1.89	0.941	1.28	1.37	1.01	1.45	1.19	0.333	0.945	1.52	1.24	0.206	1.58	0.938	-0.243 (inactive)
COC(=O)[C@@]1(Cc2ccc(F)cc2)[C@H]2c3cc(C(=O)N4CCCC4)n(Cc4cc(F)cc5c4OCOC5)c3C[C@H]2CN1C(=O)c1ccccc1	0.892	0.364 (inactive)	0.0925	0.0266	-0.0414	-0.203	-0.669	-0.349	-0.631	1.07	1.93	-0.0867	-0.225	0.947	0.906	-0.796	1.8	0.348	0.755	2.74 (inactive)
CCCC#C[Si](O[C@H](CC)c1cn(Cc2ccccc2)nn1)(C(C)C)C(C)C	0.603	0.244 (inactive)	0.151	0.0263	0.365	0.855	-0.193	0.793	0.379	0.572	0.738	0.209	0.0116	0.903	1.01	0.525	-0.0817	0.828	0.143	-0.403 (inactive)
CC=CC(O)C1C=CC2C(=O)NC(=O)C2N1Nc1ccc(Cl)cc1Cl (stereo not given)	0.7	1.23 (inactive)	0.033	-0.0698	0.59	1.72	0.465	-0.227	0.853	-0.953	1.78	-0.352	-0.288	-0.419	1.04	-0.0658	0.099	0.15	0.898	-0.158 (inactive)
C=CCOC(=O)[C@@H]1[C@H]2C(=O)O[C@H](c3ccccc3)[C@H](c3ccccc3)N2[C@H](c2ccc(OCCOC(=O)[C@H]3C[C@H]4C(=O)N5CCC[C@H]5C(=O)N4[C@H]3c3cccc(OCCO)c3)cc2)[C@@]12C(=O)Nc1ccc(I)cc12	-0.638	1.17 (inactive)	-0.0328	-0.0228	0.219	0.942	0.448	1.3	1.02	1.17	1.04	0.994	0.746	0.241	1.4	1.38	-1.32	1.44	0.555	0.0266 (inactive)
CCOC(=O)C[C@H]1[C@H](OC(=O)c2ccccc2-c2ccccc2)[C@@H](NC(=O)c2ccc3ccccc3c2)c2cc(OCCCO)ccc2N1C(=O)Cc1ccc(OC)cc1	0.227	0.25 (inactive)	-0.186	-0.101	-0.165	0.14	0.232	-0.868	-0.341	-0.12	-0.262	-0.191	0.0564	0.805	0.0992	-0.0445	0.847	-0.0328	-0.178	-0.146 (inactive)
CC(C)=CCCC=C(C)C(O)C1C=CC2C(=O)N(c3ccccc3)C(=O)C2N1Nc1ccc(C#N)cc1 (stereo not given)	0.976	-0.213 (inactive)	0.518	-0.157	0.596	2.34	1.54	1.03	0.173	1.11	1	1.21	0.901	0.972	1.31	0.333	-0.902	0.507	1.06	-1.32 (inactive)
C=C(CCCC)/C(=C/C[C@H](OC(C)=O)c1cccc(OCCO)c1)c1cnc2ccccc2c1	-0.0372	-0.325 (inactive)	-0.135	-0.149	0.84	-0.66	-0.207	0.0549	0.466	0.116	-0.966	-0.263	-0.494	-0.785	0.389	-0.183	2.35	0.177	0.324	-1.29 (inactive)
